# From PubChem BioAssay
# FMDV inh – High Throughput Screening for Foot and Mouth Disease Virus Antivirals; 410,000 tested, 1.2% active; Potency, µM (series often up to 57.9 µM), usual class: inhibitors; FMDV antiviral cell-based qHTS; calls by dose curve; tested in HEK293T cells; further: read-out not given here; nearly all actives have a fitted effect of over 45% in size
# Marburg entry inh – qHTS for inhibitors of binding or entry into cells for Marburg Virus; Potency, µM (highest dose often 37.8 µM), usual class: inhibitors; 300,000 tested, 1.8% active; Marburg virus pseudotyped entry inhibition, cell reporter; calls by dose curve; tested in HEK293 cells
# Lassa entry inh – qHTS for Inhibitors of binding or entry into cells for Lassa Virus; Lassa virus pseudotype entry inhibition, cell reporter; Potency, µM (highest dose often 37.9 µM), usual class: inhibitors; 300,000 tested, 1.2% active; AID 540256, 2011; calls by dose curve; tested in HEK293 cells; further: nearly all actives have a fitted effect of over 50% in size
# HCV inh – qHTS Assay for Inhibitors of Hepatitis C Virus (HCV). Huh7.5.1 HCVcc-Cre infection, luciferase reporter, 44 h. Potency, µM (doses to about 41.8 µM), actives largely listed as inhibitors. 340,000 tested, 3.4% active
#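 Cells seeded at 1,000/well and cultured 4 h, then compounds added followed by HCVcc-Cre virus (~0.5 moi). After 44 h further culture, luciferase substrate was added, plates held 15 min at room temperature, and luminescence read for 15 sec.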
# HCMV antiviral – qHTS Assay for inhibitors of the human cytomegalovirus (HCMV); HFF cells, HCMV-luciferase reporter, 72 h; hits give low values; activity change, negative = inhibition, % at 57.5 µM; 410,000 tested, 4.5% active; in the data active means activity change below about -60%; inconclusive means no clear call, values can overlap the other calls; inactive means above about -39%
#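 Two compound doses tested in HFFs infected with HCMV-luciferase, MOI 1 PFU/cell, 72 h at 37C. Lysate luminescence read with OneGlo; data normalized against buffer-only and 10uM Salinomycin inhibitor controls.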
# Giardia FBPA inh – qHTS Assay for Inhibitors of Fructose-1,6-bisphosphate Aldolase from Giardia Lamblia | A8B2U2 | purified Giardia FBPA | Potency, µM (doses to about 59.6 µM), actives largely listed as inhibitors | 290,000 tested, 0.71% active; further: nearly all actives have a fitted effect of over 55% in size
# Target sequence (A8B2U2 whole entry, looked up): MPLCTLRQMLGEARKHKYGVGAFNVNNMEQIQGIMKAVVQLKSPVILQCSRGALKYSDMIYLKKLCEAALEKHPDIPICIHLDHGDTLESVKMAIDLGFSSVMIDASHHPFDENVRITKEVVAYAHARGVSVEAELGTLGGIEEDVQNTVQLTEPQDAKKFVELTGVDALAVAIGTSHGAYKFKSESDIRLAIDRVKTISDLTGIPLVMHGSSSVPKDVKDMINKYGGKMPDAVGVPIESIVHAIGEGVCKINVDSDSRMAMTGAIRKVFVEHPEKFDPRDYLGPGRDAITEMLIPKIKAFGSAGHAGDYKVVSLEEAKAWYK
#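 Giardia FBPA (40 nM reagent) was preincubated 10 min at RT with compound (up to 57.5 uM final), then substrate plus GAPDH/TPI/NAD/arsenate coupling system with diaphorase/resazurin was added; resorufin fluorescence (525/598 nm) was read after 20 min.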
# Hits are given with their value; n = inactive; u = inconclusive; x = no result shown; [ ] = remark or other dose. Most compounds without a hit are left out; they make up all but 8.3% or so of the library. Unless noted, the call rests on the fitted dose curve; in most records, active means well fitted curve in the direction sought with a large enough effect; inconclusive means small, poorly fitted or top-dose-only effect, or another doubt; inactive means no such curve, though single readings can be large; an effect the other way counts as inactive or inconclusive.
SMILES,FMDV inh,Marburg entry inh,Lassa entry inh,HCV inh,HCMV antiviral,Giardia FBPA inh
CC(C)CC1NC(=O)N(CC(=O)N2c3ccccc3NC(=O)C2(C)C)C1=O (centres undefined),n,u,n,n,n,n
Cc1ccc(Cn2ncc(Cl)c(Cl)c2=O)cc1,40µM,u,u,11µM,n,n
O=[N+]([O-])c1ccc(C(c2sc3nc(-c4ccco4)nn3c2O)N2CCC3(CC2)OCCO3)cc1 (centres undefined),n,x,n,x,n,x
CN(CC(=O)Nc1ccc(Cl)c(C(F)(F)F)c1)C(=O)c1ccc(OCC2CCCO2)cc1 (centres undefined),u,u,u,10µM,-73,x
CN1OC(C)(CC(=O)NCc2ccccc2)N=C1c1ccccc1 (centres undefined),x,x,x,x,n,x
COc1ccc2c(c1)C(c1ccccc1OC)CC(=O)O2 (centres undefined),x,x,x,x,x,n
CCOc1ccccc1C(=O)NC1CCN(CC(=O)Nc2cc(OC)ccc2OC)CC1,n,x,x,11µM,u,n
O=C(c1cccc(Cl)c1)c1nn(-c2ccccc2)c(=O)cc1C(F)(F)F,u,n,n,n,-72,n
CCN(CC)CC(=O)Nc1ccc(-c2nc3cc(NC(=O)CN(CC)CC)ccc3o2)cc1,n,0.71µM,n,n,n,n
COc1ccc([N+](=O)[O-])cc1NC(=S)NC(NC(=O)C(c1ccccc1)c1ccccc1)C(Cl)(Cl)Cl (centres undefined),u,u,u,u,-106,n
COc1ccccc1CNC(=O)COC(=O)/C=C/c1ccc2ccccc2n1,n,x,x,n,-62,x
COc1ccc2nc(C)cc(SCC(=O)N/N=C/c3ccco3)c2c1,n,8.91µM,x,n,n,n
CC1(C)CC(=O)C(N=Nc2cc(C(F)(F)F)ccc2Cl)=C(O)C1,n,x,x,n,-62,n
CCN(CC)S(=O)(=O)c1cccc(C(=O)c2c(C)cc3ccccn23)c1,u,u,n,u,n,n
Cc1ccc2c(c1)N(C(=O)CCC(=O)N1CCN(c3cccc(C)c3C)CC1)CCO2,14.1µM,x,x,10µM,u,n
COc1cc(OC)c(NC(=O)c2cc3ccccc3cc2O)cc1Cl,n,u,u,32µM,-81,x
CCOC(=O)CCN1C(=O)[C@H]2[C@H]3[C@H](O)[C@H](O)C/C(=N\OCC(C)C)[C@@H]3CC[C@H]2C1=O,x,n,x,x,x,x
Cc1nc2sccn2c1-c1csc(NCc2ccccc2)n1,x,u,n,11µM,-72,n
CCc1cc(C(=O)Cc2ccc(F)cc2)c(O)cc1O,n,u,u,n,-77.2,n
CCCCc1nc2cc(C(=O)NCc3nccn3CC)ccc2o1,n,x,x,n,n,n
C=CCn1c2ccccc2c(=O)c2cc(C#CC[C@@H](C)O)ccc21,n,x,x,12.6µM,n,x
COc1cc(=O)n2c(c1C(=O)N(C)Cc1nccs1)CCN(Cc1cccc(F)c1F)CC2,n,x,x,x,x,x
C[C@@H]1CC[C@H]2C(=O)NC[C@@H](O)CN2[C@@H]1c1ccc(Br)cc1,x,u,x,x,x,n[12.9 µM]
COC(=O)c1c(C)[nH]c(O)c1C=Nc1ccc(Oc2ccccc2)cc1,n,n,u,n,-65,n
CC1(C)CCC[C@@](C)([C@H]2CC[C@]3(C)[C@@H]2[C@H](O)C[C@@H]2[C@@]4(C)CC[C@H](O)C(C)(C)[C@@H]4[C@@H](O)C[C@]23C)O1,x,x,x,x,x,n
SMILES,FMDV inh,Marburg entry inh,Lassa entry inh,HCV inh,HCMV antiviral,Giardia FBPA inh
O=C(Nc1cccc2cccnc12)c1ccc(Cl)cc1Cl,n,x,x,u,n,n
COc1ccccc1C(=O)N(Cc1nc(-c2ccc(Cl)cc2)no1)C(C)C,u,x,x,11.2µM,n,n
CN(C)C(=O)C#Cc1ccccc1,n,n,u,n,n,n
Cc1nn(C)c2c1c(-c1ccccc1)cc(=O)n2Cc1ccccc1C#N,n,x,n,x,n,x
CCOC(=O)c1c(NC(=O)c2cc(=O)c3cc(C)ccc3o2)sc2c1CCCC2,n,n,u,x,n,x
Cc1cc(Nc2ccc3c(c2)OCCO3)c2cc(Cl)ccc2n1,40µM,n,n,u,-93,n
CCOC(=O)C(=CNc1cccnc1Oc1ccc(C)c2c1CCC2)C(=O)OCC,u,n,n,u,n,n
COc1cc2c(cc1CC=C(C)C)C(=O)C[C@@H](c1ccc(O)cc1)O2,x,x,x,x,x,n
O=C(CCCN1C(=O)S/C(=C\c2ccccc2)C1=O)NNC(=O)c1ccccc1O,u,1.8µM,u,u,-83,n
C=CCC(C)(O)c1cccs1 (centres undefined),x,x,x,x,x,n
O=[N+]([O-])c1ccc(N/N=C/c2cn(-c3ccccc3)nc2-c2ccccc2)cc1,n,u,n,n,n,n
COC(=O)c1c(C)[nH]c(O)c1C=Nc1ccc(C(C)C)cc1,n,n,n,n,n,n
CCN(CCC(=O)O)c1ccccc1,n,n,n,n,n,n
CC(C)c1nnc(NC(=O)c2nc(S(=O)(=O)Cc3ccccc3F)ncc2Cl)s1,28µM,x,x,u,-111,x
Cc1ccccc1-c1nc2scc(CCNS(=O)(=O)c3ccccc3)n2n1,n,x,u,x,n,x
CCCNC(=O)/C=C/c1ccc(S(=O)(=O)Nc2ccccc2OC)cc1,n,u,5µM,u,n,n
CCOc1ccccc1CNCc1c(C(=O)O)c(C)n(Cc2ccc(Cl)cc2)c1C,n,n,u,x,n,x
O=C(Cc1cccs1)NCCSc1c(-c2ccc(Cl)cc2)[nH]c2ccccc12,22µM,u,16µM,13µM,u,n
COc1ccccc1C(=O)NC1=NC(c2ccc(Br)cc2)CC(=O)N1 (centres undefined),n,u,n,x,n,x
CN(C)c1cccc(C(=O)OC(C(=O)Nc2ccc(Cl)cc2C(F)(F)F)c2ccccc2)c1 (centres undefined),n,u,u,n,-62.7,n
O=C(C1CCCO1)N1CCN(C(=S)Nc2ccc(Cl)c(Cl)c2)CC1 (centres undefined),n,u,10µM,n,n,n
O=S(=O)(c1cccs1)N1CCN(c2ccccc2Cl)CC1,n,n,n,x,n,x
COc1ccc(C(=O)Nc2nc3n(n2)C(c2ccc(Cl)cc2)C=C(c2ccccc2)N3)cc1OC (centres undefined),u,u,n,x,n,x
COc1ccc(CCNc2oc(Cc3cccc4ccccc34)nc2C#N)cc1OC,28µM,u,u,7.9µM,n,n
CCOc1cc(Br)c(COc2ccc(C)nc2[N+](=O)[O-])cc1OCC,n,u,u,8.91µM,-90.4,n
